Data reported in PubChem BioAssay (NCATS).
Records with an inconclusive call do not appear. Unmarked numbers belong to inactive results. Calls follow the shape of the dose curve; as a rule, active = well fitted cell-killing curve with a large enough effect; inconclusive = small, poorly fitted or top-dose-only effect; inactive = flat fitted curve, though single readings scatter.

Experiment: qHTS assay to identify small molecule inhibitors of chordoma cells - UCH-2 (AID 1259356)
Conditions: UCH-2 chordoma viability, CellTiter-Glo ATP luminescence, 48 h; series mostly up to 46.1 µM; activity change, negative = inhibition: at the top concentration
% is scaled to controls: 0 for no effect and ±100 for the full control effect.

Structure (SMILES)	activity change, negative = inhibition
C=C1C(CCl)(CCl)C2(Cl)C(Cl)C(Cl)C1(Cl)C2(Cl)Cl (centres undefined)	1.22%
CC(C)=CCC/C(C)=C/CC/C(C)=C/CC/C(C)=C/CC1=C(C)C(=O)c2ccccc2C1=O	8.02%
CN(C)CCC(O)(c1ccccc1)c1ccccc1Cl (centres undefined)	4.4%
C=C1CC[C@H](O)CC1=C/C=C1\CCC[C@]2(C)[C@@H]([C@H](C)CC[C@@H](O)C(C)(C)O)CC[C@@H]12	5.1%
CC(CN(C)C)CN1c2ccccc2Sc2ccc(C(F)(F)F)cc21 (centres undefined)	-5.24%
CCCCC[C@H](O)/C=C/[C@@H]1[C@H]2C/C(=C/CCCC(=O)O)O[C@H]2C[C@H]1O	4.28%
S=C1SCN(Cc2ccccc2)CN1Cc1ccccc1	11.4%
Cc1ncc(C[n+]2csc(CCO)c2C)c(N)n1	-0.895% [at 20.6 µM]
C=C[C@]1(C)C[C@@H](OC(=O)CSCCN(CC)CC)[C@]2(C)[C@H](C)CC[C@]3(CCC(=O)[C@H]32)[C@@H](C)[C@@H]1O	4.68%
c1ccc2c(c1)Sc1ccccc1N2CCN1CCCC1	-0.596%
CCN(CC)CCC(=O)N1c2ccccc2Sc2ccc(Cl)cc21	4.4%
CCN(CC)CCOc1ccc2nc(N(C)C)sc2c1	-0.444%
CC(C)(C)NCC(O)c1ccc(O)c(CO)n1 (centres undefined)	8.77%
COC(=O)[C@H]1[C@H]2C[C@@H]3c4[nH]c5cc(OC)ccc5c4CCN3C[C@H]2C[C@H](OC)[C@@H]1OC	-23.3%
COC(=O)[C@@H](N)CS	-5.08%
CCOC(=O)C1=C(COCCN)NC(C)=C(C(=O)OC)C1c1ccccc1Cl (centres undefined)	-0.378%
NC(=S)N=Nc1ccc(NN=C(N)N)cc1	-3.34%
CCOc1ccc(NC(=S)Nc2ccc(OCC)cc2)cc1	8.82%
Cn1c(O)c(N=NC(N)=S)c2ccccc21	-12.6%
COc1cc2c(cc1OC)[C@@H](Cc1cc(OC)c(OC)c(OC)c1)[N+](C)(CCCOC(=O)CC/C=C/CCC(=O)OCCC[N+]1(C)CCc3cc(OC)c(OC)cc3[C@H]1Cc1cc(OC)c(OC)c(OC)c1)CC2 (some centres undefined)	10.2%
CCCCCCCCCCCCCCCCOCCOCCOCCOCCOCCOCCOCCOCCOCCOCCOCCOCCOCCOCCOCCOCCOCCOCCOCCOCCO	4.71%
CSc1nc2cc(Oc3cccc(Cl)c3Cl)c(Cl)cc2[nH]1	-11.9%
OC1OC[C@@H](O)[C@H](O)[C@@H]1O (some centres undefined)	7.51%
CC[C@@H](C(=O)[C@@H](C)[C@@H](O)[C@H](C)[C@@H]1O[C@@H]([C@@H](CC)C(=O)O)CC[C@@H]1C)[C@H]1O[C@]2(C=C[C@@H](O)[C@]3(CC[C@@](C)([C@H]4CC[C@](O)(CC)[C@H](C)O4)O3)O2)[C@H](C)C[C@@H]1C	-13%
